# Key:
# Details in all cases: concentration: 1 μM,replicates: in singlicate; n = 1
# [1] = tested on: CDK8
# [2] = tested on: CDK9
# [3] = tested on: CDKL1
# [4] = tested on: CDKL2
# [5] = tested on: CDKL3
# [6] = tested on: CDKL5
# [7] = tested on: CHEK1
# [8] = tested on: CHEK2
# [9] = tested on: CIT
# [10] = tested on: CLK1
# [11] = tested on: CLK2
# [12] = tested on: CLK3
# [13] = tested on: CLK4
# [14] = tested on: CSF1R-autoinhibited
# [15] = tested on: CSF1R
# [16] = tested on: CSK
# [17] = tested on: CSNK1A1L
# [18] = tested on: CSNK1A1
# [19] = tested on: CSNK1D
# [20] = tested on: CSNK1E
# 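Also: KINOMEscan kinase panel screen.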
SMILES,%Inh [1] [%],%Inh [2] [%],%Inh [3] [%],%Inh [4] [%],%Inh [5] [%],%Inh [6] [%],%Inh [7] [%],%Inh [8] [%],%Inh [9] [%],%Inh [10] [%],%Inh [11] [%],%Inh [12] [%],%Inh [13] [%],%Inh [14] [%],%Inh [15] [%],%Inh [16] [%],%Inh [17] [%],%Inh [18] [%],%Inh [19] [%],%Inh [20] [%]
CCN1CCN(CCCC(=O)Nc2n[nH]c3nc(-c4ccc(O)cc4)c(Br)cc23)CC1 [SB-731579],14,0,23,73,2,86,0,15,63,47,8,66,45,0,0,0,0,5,0,0
Cc1cccc2c(-c3ccncc3)c(-c3ccc(F)cc3)nn12.Cl [GW461487],25,0,12,8,0,0,0,0,90,17,0,3,0,4,0,0,22,51,93.3,84
COc1cc2nccc(Nc3ccc(Oc4ccccc4)cc3)c2cc1OC.Cl [GI261656],38,0,0,10,0,0,0,67,0,19,0,0,0,26,14,91.9,0,0,0,41
NC(=O)Nc1sc(-c2ccc(F)cc2)cc1C(N)=O [GW789449],46,0,27,17,10,0,0,69,27,9,0,15,0,39,77,6,5,35,55,40
N#Cc1cccc(C(=O)NC2CCN(c3ccnc(Nc4ccc(F)cc4)n3)C2)c1 (centres unmarked) [GSK1379708],19,0,8,17,0,6,0,0,11,14,0,0,1,2,1,24,1,0,17,1
O=C(Nc1ccccc1)c1cccc(Oc2ccc3nccn3n2)c1,0,94.6,0,20,0,0,0,0,32,0,20,0,0,0,81,0,0,0,0,0
COc1ccc(Nc2nccc(N3CCC(NC(=O)c4cccc(C#N)c4)C3)n2)cc1 (centres unmarked) [GSK1379730],17,0,24,0,0,0,0,0,0,11,0,5,21,24,0,0,11,0,29,27

# From PMC5540273 (PLoS ONE, 2017)
